# From PubChem BioAssay AID485297 (National Center for Advancing Translational Sciences (NCATS), 2010)
# Screen size: about 320,000 compounds; about 9,100 (2.8%) were called active. Where a call stands in place of a potency, no number is given. Roughly 3% stayed inconclusive and do not appear here. The sample holds actives, similar compounds and a random draw of the others, so the mix is not that of the screen. Calls come from the whole dose curve; as a rule, active = well fitted activation curve with a large enough effect; inconclusive = small, poorly fitted or top-dose-only effect; inactive = no such curve, though single readings can be large or run the other way.
# Assay: qHTS Assay for Rab9 Promoter Activators; note: nearly all actives have a fitted effect of over 60% in size
# Conditions: Huh7 Rab9 promoter-luciferase reporter, luminescence, 24 h; series mostly up to 9.22 µM
# In short: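 Huh7 cells stably carrying Rab9 promoter–luciferase reporter, plated 1500 cells/well, compound added after 2 h and incubated 24 h at 37 °C; luciferase luminescence then read after 10 min with detection reagent.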
# Potency is the fitted concentration of half-maximal effect.
Structure (SMILES),Potency,"activation, negative = inhibition"
Cc1ccc(-n2c(C)cc(C(=O)CN3C(=O)C(=O)N(C4CCCC4)C3=O)c2C)cc1,inactive,–
CCOC(=O)N1CCN(Cc2nc(N)nc(Nc3ccc(C)cc3)n2)CC1,inactive,–
O=C(CSc1nnnn1C1CCCC1)N1CCCCC1,3160 nM (active),–
O=C(N/N=C/c1c(Cl)[nH]c2ccccc12)c1sc2ccccc2c1Cl,inactive,–
CC(=O)Nc1cccc(C(=O)OCC(=O)NCc2cc(C)c(O)c(C)c2)c1,inactive,–
CCCCSc1nnc(-c2ccc(C)cc2)o1,1580 nM (active),–
CCC(=O)N1CCCc2ccccc21,inactive,–
CC(C)n1ncc2c(C(=O)NCc3ccccc3CN(C)C)cc(C3CC3)nc21,inactive,–
COc1ccccc1C(=O)NCC(=O)NCCSc1ccc(Br)cc1,inactive,–
Cc1sc2ncn(CC(=O)NCCCC(=O)NCc3ccc(F)cc3)c(=O)c2c1C,inactive,–
O=C(NCCSc1ccccc1)c1ccco1,3550 nM (active),–
CC1(C(=O)OCC(=O)Nc2ncc(Cl)cc2Cl)CC1(Cl)Cl (stereo not given),inactive,–
O=C(NCCOc1ccccc1Cl)C(=O)Nc1ccccc1,inactive,–
CC(=O)c1c(C)[nH]c(C(=O)Nc2cc(S(=O)(=O)N(C)C)ccc2C)c1C,inactive,–
O=C(O)/C=C/c1ccc2c(c1)OCCO2,inactive,–
Cc1nc2cc(NC(=O)NC3CC3)ccc2n1C,inactive,–
CN1CCN(S(=O)(=O)c2ccc(N3CCN(c4ccccc4O)CC3)c([N+](=O)[O-])c2)CC1,inactive,–
CSc1ccccc1OCc1cc(C(=O)N2C[C@H]3CC[C@H]2C3)no1,2820 nM (active),–
O=C(Nn1cnc2ccccc2c1=O)c1ccccc1,inactive,–
Cc1ccc(NC(=O)C(c2ccccc2)N2CCN(C(=O)c3ccco3)CC2)cc1 (stereo not given),inactive,–
CCN(C(=O)COC(=O)c1c(C)nn(-c2ccccc2)c1Cl)c1c(N)n(Cc2ccccc2)c(=O)[nH]c1=O,inactive,–
CC(C(=O)N(C)CC(=O)Nc1ccccc1C(F)(F)F)N1C(=O)c2ccccc2C1=O (stereo not given),inactive,–

Structure (SMILES),Potency,"activation, negative = inhibition"
COc1ccccc1OCCNC(=O)CCNC(=O)c1ccccc1Cl,inactive,–
C=CCn1c(C)cc(C2=NNC(=NCC)SC2)c1C,inactive,–
O=C(NCc1cccnc1)c1cccc(-c2cc3ccccc3oc2=O)c1,–,-2.68% [at 1.84 µM] (inactive)
CCCc1nc2ccccc2c(=O)n1NC(=O)c1c(O)c2ccccc2[nH]c1=O,inactive,–
Cc1cc(CO)nn1-c1ccc([N+](=O)[O-])cc1,inactive,–
O=C(Nc1ccccc1N1CCOCC1)c1csc2c1CCCC2,inactive,–
O=C(Nc1nnc(C2CC2)s1)c1cc(Cl)sc1Cl,inactive,–
COc1ccc(-n2c(-c3ccc(OC)c(OC)c3)n[nH]c2=S)cc1,inactive,–
N/C(=N\OC(=O)c1ccc([N+](=O)[O-])cc1)c1ccccn1,316 nM (active),–
Cc1cc(N)n2nc(-c3ccc(C(C)(C)C)cc3)cc2n1,2510 nM (active),–
COc1ccccc1OCCOc1ccc(/C=N/n2cnnc2)cc1,inactive,–
O=C(CSC(=S)N1CCCCC1)c1c(F)cccc1F,1410 nM (active),–
COc1ccc2sc(-c3ccc(N(C)C)cc3)c(C#CCO)c2c1,inactive,–
Cn1ccnc1SCC(=O)Nc1ccc2c(c1)OCCO2,2510 nM (active),–
CC1CCN(C(=O)COC(=O)c2cc(=O)[nH]c3ccccc23)CC1,2510 nM (active),–
Cc1cc(C)nc(Nc2cc([N+](=O)[O-])ccc2C)n1,inactive,–
O=C(Nc1ccccc1)c1cc2ccccc2[nH]1,2510 nM (active),–
Cc1cccc(-c2nc3ccc(C(=O)NCCN4CCN(C)CC4)cc3nc2-c2cccc(C)c2)c1,inactive,–
Cc1ccc(C(=O)Nc2ccc(NC(=O)c3cccs3)cc2)c(C)c1,inactive,–
CCCCCN(C(=O)CCC(=O)OCC(=O)NCc1ccc(OC)cc1)c1c(N)n(CCCC)c(=O)[nH]c1=O,inactive,–
O=C(CN1CCCCC1)Nc1ccccc1C(=O)NC1CC1,inactive,–
COc1ccc(C(=O)OCC(=O)c2cc(C)n(CC3CCCO3)c2C)cc1[N+](=O)[O-] (stereo not given),inactive,–

Structure (SMILES),Potency,"activation, negative = inhibition"
O=C(O)c1cccc(N2C(=O)Nc3ccccc3N2O)c1,inactive,–
CCCCN(C(=O)c1nn(C)c(=O)c2ccccc12)c1c(N)n(CCC)c(=O)[nH]c1=O,inactive,–
Cc1ccc(O)c(CNc2nc3ccccc3[nH]2)c1,inactive,–
CCOc1ccc(C(C)NC(=O)CN2C(=O)NC3(CCCCC3)C2=O)cc1OCC (stereo not given),inactive,–
COc1ccc(-c2nc(SCC(=O)N3CCCC3)n[nH]2)cc1,inactive,–
COc1ccc(S(=O)(=O)N(C)C)cc1NC(=O)CSc1ncccn1,inactive,–
COCCn1c(C)cc(C(=O)COC(=O)CNC(=O)c2ccco2)c1C,inactive,–
CCOC(=O)c1sc(=NC(=O)/C=C/c2cccs2)n(C)c1C,2820 nM (active),–
S=C(NCc1ccc(Cl)cc1)NC1CCCCC1,inactive,–
CCSc1ccccc1C(=O)Nc1ccc2c(c1)OCO2,inactive,–
Cc1cc2nc(C)n(CCCNC(=O)Nc3ccccc3)c2cc1C,inactive,–
Brc1ccc(CN2CC[C@H]3C=CCc4cccc(c43)C2)cc1,inactive,–
CCCCC/C=C/C1=CC(=O)C[C@H](c2ccc(Cl)cc2)C1,inactive,–
COC(=O)Cc1[nH]n(-c2nc3ccccc3s2)c(=O)c1C(C)=Nc1ccc(OC)cc1,inactive,–
O=C(Nc1ccccc1N1CCCCC1)c1ccc2nccnc2c1,inactive,–
O=C(O)c1ccccc1N=N/C(=N/Nc1cc(S(=O)(=O)O)ccc1O)c1ccccc1,inactive,–
CCOC(=O)CCCNC(=O)COC(=O)/C=C/c1ccc2c(c1)OCO2,inactive,–
CCCc1nc2ccccc2c(=O)n1/N=C/c1ccc(O)c(O)c1,inactive,–
CC(=O)Nc1ccc(S(=O)(=O)N2CCn3cccc3C2C)cc1 (stereo not given),inactive,–
CCN(CC)S(=O)(=O)c1cc(C(=O)Nc2cc(S(=O)(=O)N3CCOCC3)ccc2N2CCCC2)ccc1F,inactive,–
Cc1ccoc1C(=O)Nc1cccc(Oc2ccccc2)c1,3980 nM (active),–
CC(NC(=O)c1ccc(S(=O)(=O)Nc2ccccc2)cc1)c1ccc(S(N)(=O)=O)cc1 (stereo not given),inactive,–

Structure (SMILES),Potency,"activation, negative = inhibition"
Cc1cc(-c2n[nH]c(=S)n2/N=C/C(Br)=C/c2ccccc2)n[nH]1,inactive,–
CC(=O)c1cccc(NC(=O)C2COc3ccccc3O2)c1 (stereo not given),inactive,–
CN1CCN(C(=O)c2cnn(-c3ccccc3)c2NC(=O)c2ccc([N+](=O)[O-])cc2)CC1,inactive,–
O=C(OCc1ccccc1F)c1ccc2c(c1)OCCO2,3160 nM (active),–
Cc1cccnc1CC(C)NC(=O)c1cc(COc2cncc(Cl)c2)on1 (stereo not given),inactive,–
Cc1ccc(S(=O)(=O)CC(=O)Nc2nnc(C)s2)cc1,inactive,–
CS(=O)(=O)N1CCN(C(=O)Cc2ccccc2)CC1,inactive,–
Cc1cccc(NC(=O)Nc2ccc3c(c2)OCO3)n1,2240 nM (active),–
Cn1c(NC(=O)c2ccccc2)nc2ccccc21,2820 nM (active),–
CC(C)(C)C(=O)Nc1ccc(-c2cn3cccnc3n2)cc1,3980 nM (active),–
O=C(Nc1ccc(NC(=O)c2ccco2)c(Cl)c1)c1cccc([N+](=O)[O-])c1,inactive,–
CSc1nc2ccc(NC(=O)c3c(F)cccc3F)cc2s1,3550 nM (active),–
CCCCc1ccc(NC(=S)NCCCN2CCOCC2)cc1,inactive,–
O=C(NNC(=O)c1cccc(S(=O)(=O)Nc2ccc(Cl)cc2)c1)c1ccc(=O)[nH]c1,inactive,–
CN(C)c1ccnc2sc3c(=O)n(Cc4ccccc4)cnc3c12,inactive,–
Cc1ccn2cc(C(=O)NC3CCN(Cc4ccccc4)CC3)nc2c1,inactive,–
O=C(Nc1cccnc1)c1cccc(S(=O)(=O)N2CCCC2)c1,inactive,–
Cc1[nH]n(-c2cccc(Cl)c2)c(=O)c1-c1ccc(Cl)cc1,inactive,–
O=C(O)c1ccc(N=NN2CCOCC2)cc1,inactive,–
COc1ccc(C(=O)Nc2ccc3c(c2)OCO3)cc1OC,4470 nM (active),–
COc1ccc(-c2cn3ccsc3n2)cc1,708 nM (active),–
CCOc1ccc(-n2c(SCC(N)=O)nnc2-c2ccco2)cc1,inactive,–

Structure (SMILES),Potency,"activation, negative = inhibition"
CN(Cc1ccccc1)C(=O)c1ccc(COc2ccccc2)cc1,inactive,–
CC(C)CNC(=O)C(=O)Nc1ccc(N(C)C)cc1,3160 nM (active),–
COc1ccccc1/C=C1\SC(=O)N(CCC(=O)N(C)C2CCS(=O)(=O)C2)C1=O (stereo not given),inactive,–
O=C(N[C@@H](Cc1c[nH]c2ccccc12)C(=O)O)OCC1c2ccccc2-c2ccccc21,inactive,–
Cc1ccccc1-c1cc(C(=O)NCC2CC2)n(CC2CC(c3cccnc3)=NO2)n1 (stereo not given),inactive,–
O=S(=O)(Nc1ccc2nc(N3CCOCC3)sc2c1)c1ccccc1,2820 nM (active),–
NS(=O)(=O)c1ccc(CCNC(=O)COC(=O)COc2cccc(C(F)(F)F)c2)cc1,inactive,–
O=C(Nc1cccc(C(=O)NC2CC2)c1)c1ccc(F)c(S(=O)(=O)N2CCOCC2)c1,inactive,–
Cc1ccsc1C(=O)OCC(=O)Nc1cccc(F)c1,inactive,–
O=C1N/C(=N\N=C\c2ccco2)SC1Cc1ccc(F)cc1 (stereo not given),inactive,–
CC[C@H](C)C(=O)N[C@H]1CCCN1C(=O)/C=C/c1ccccc1,inactive,–
COC(=O)c1ccc(NC(=O)CSc2nncn2-c2cccnc2)cc1,inactive,–
Cc1ccc(C)c(NC(=O)CCC(=O)NNC(=O)c2cccs2)c1,inactive,–
O=C(Nc1cccc(NC(=O)c2ccco2)c1)c1cnccn1,inactive,–
CSc1ccc(C#N)cc1NC(=O)c1cccc(Cl)c1,inactive,–
NC(=O)CSc1nnc(NC(=O)c2ccc(Br)o2)s1,inactive,–
CCOc1ccc(NC(=O)c2cccc3c2C(=O)N(CC2CCCO2)C3)cc1 (stereo not given),inactive,–
CC(NC(=O)c1ccco1)C(=O)Nc1nc(-c2ccccn2)cs1 (stereo not given),inactive,–
COC(=O)CNS(=O)(=O)c1ccc(OC)cc1,inactive,–
c1ccc(Nc2nc(-c3ccncc3)cs2)nc1,1580 nM (active),–
Cc1ccc(F)cc1NC(=O)c1ccc2c(c1)OCO2,inactive,–
Cc1ccc(S(=O)(=O)N(C)CC(=O)NCC(c2ccc(F)cc2)N2CCOCC2)cc1 (stereo not given),inactive,–
